Test results: PubChem BioAssay
Activity calls are given as the source filed them.

How the values were obtained:
[1] = E. coli DRC41 culture turbidity changes, primary screen, E. coli filamentation inducer project, strain DRC41, OD650, 48 h (AID 1152);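 note: E. coli MC1000 strain DRC41 lacking acrAB efflux pump and sulA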; conditions: E. coli DRC41 (acrAB sulA), higher = more signal, called active from +8 up or from −8 down
[2] = small-molecule binders of probe aLefty1, primary screen, biochemical, small-molecule microarray, 635/667 nm fluorescence (AID 1153); conditions: higher = more signal;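 note: score merges spot fluorescence with signal-to-noise ratio from the scanned slide images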
[3] = PSAC antagonists in infected red cells, primary screen, cell-based, P. falciparum Indochina, OD700, 1 h (AID 1154); conditions: P. falciparum Indochina infected RBC osmotic lysis, higher = more signal, called active from +8 up or from −8 down
[4] = PSAC antagonists in infected red cells, primary screen, cell-based, P. falciparum Indochina, OD700, 2 h (AID 1155);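 note: lysis reports solute entry through the parasite surface anion channel PSAC; channel blockers reduce lysis of infected cells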; conditions: P. falciparum Indochina infected erythrocytes, osmotic lysis OD700; higher = more signal, called active from +8 up or from −8 down
[5] = osmotic lysis modulators in infected erythrocytes, primary screen, PSAC antagonist project, cell-based, P. falciparum Indochina, OD700, 3 h (AID 1156); conditions: higher = more signal, called active from +8 up or from −8 down
[6] = PSAC antagonists in infected red cells, primary screen, cell-based, P. falciparum Indochina, OD700, 18 h (AID 1157); conditions: P. falciparum Indochina infected erythrocytes, osmotic lysis OD700, 18 h; higher = more signal, called active from +8 up or from −8 down
[7] = modulators of S6 phosphorylation in cells, primary screen, cell-based, A549, cytoblot, luminescence, serum-stimulated (AID 1158); conditions: A549 phospho-S6 cytoblot, 5 h, higher = more signal;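 note: serum-stimulated A549 lung adenocarcinoma cells; signal is phosphorylated S6 detected by cytoblot immunostaining with HRP secondary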
[8] = molecular target: NADPH oxidase 2 (Homo sapiens) (UniProt P04839); assay: NOX2-dependent H2O2 signal modulators, primary screen, NOX inhibitor project, cell-based, HEK293-NOX2, PMA-stimulated, Amplex Red fluorescence (AID 1159); conditions: 45 min, higher = more signal, called active from +8 up or from −8 down; note: test concentration not given here
Chain of NADPH oxidase 2 (Homo sapiens) (P04839 whole entry, looked up): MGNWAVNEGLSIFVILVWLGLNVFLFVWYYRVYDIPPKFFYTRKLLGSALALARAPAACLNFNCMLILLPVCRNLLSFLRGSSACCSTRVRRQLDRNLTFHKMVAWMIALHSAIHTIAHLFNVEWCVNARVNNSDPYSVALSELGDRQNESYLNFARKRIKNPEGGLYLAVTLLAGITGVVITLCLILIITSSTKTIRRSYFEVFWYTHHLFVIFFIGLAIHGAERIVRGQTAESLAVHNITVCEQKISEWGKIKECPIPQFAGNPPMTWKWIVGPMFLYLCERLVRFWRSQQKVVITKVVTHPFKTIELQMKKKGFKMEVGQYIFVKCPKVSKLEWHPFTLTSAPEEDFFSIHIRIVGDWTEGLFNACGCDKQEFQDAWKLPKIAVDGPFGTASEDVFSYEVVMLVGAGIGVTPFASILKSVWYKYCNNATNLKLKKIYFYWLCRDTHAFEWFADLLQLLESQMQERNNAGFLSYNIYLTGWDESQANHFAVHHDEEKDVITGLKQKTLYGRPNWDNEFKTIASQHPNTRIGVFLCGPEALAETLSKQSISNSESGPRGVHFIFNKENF

[9] = molecular target: NADPH oxidase 4 (Homo sapiens) (UniProt Q9NPH5); assay: NOX4-dependent H2O2 signal modulators, primary screen, NOX inhibitor project, cell-based, HEK293-NOX4, tetracycline-induced, Amplex Red fluorescence (AID 1160); conditions: 45 min, higher = more signal, called active from +8 up or from −8 down
Chain of NADPH oxidase 4 (Homo sapiens) (Q9NPH5 whole entry, looked up): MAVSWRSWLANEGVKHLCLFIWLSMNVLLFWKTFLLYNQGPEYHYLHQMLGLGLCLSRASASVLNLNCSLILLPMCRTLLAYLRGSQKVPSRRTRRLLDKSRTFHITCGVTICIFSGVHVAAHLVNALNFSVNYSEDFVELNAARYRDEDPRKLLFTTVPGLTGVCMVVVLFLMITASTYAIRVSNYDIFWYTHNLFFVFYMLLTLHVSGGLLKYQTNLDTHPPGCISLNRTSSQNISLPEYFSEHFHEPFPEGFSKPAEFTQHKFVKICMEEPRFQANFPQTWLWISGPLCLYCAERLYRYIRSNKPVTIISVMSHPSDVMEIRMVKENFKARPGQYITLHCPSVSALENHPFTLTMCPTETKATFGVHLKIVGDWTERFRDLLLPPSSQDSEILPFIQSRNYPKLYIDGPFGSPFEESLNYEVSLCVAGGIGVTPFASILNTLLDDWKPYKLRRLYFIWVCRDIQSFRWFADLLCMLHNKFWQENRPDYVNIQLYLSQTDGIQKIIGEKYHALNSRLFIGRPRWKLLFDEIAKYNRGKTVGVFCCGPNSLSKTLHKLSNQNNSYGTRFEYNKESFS

[10] = molecular target: NADPH oxidase 5 (Homo sapiens) (UniProt Q96PH1); assay: NOX5-dependent H2O2 signal modulators, primary screen, NOX inhibitor project, cell-based, HEK293-NOX5, Amplex Red fluorescence (AID 1161); conditions: HEK293-NOX5, ionomycin, 45 min, higher = more signal
Chain of NADPH oxidase 5 (Homo sapiens) (Q96PH1 whole entry, looked up): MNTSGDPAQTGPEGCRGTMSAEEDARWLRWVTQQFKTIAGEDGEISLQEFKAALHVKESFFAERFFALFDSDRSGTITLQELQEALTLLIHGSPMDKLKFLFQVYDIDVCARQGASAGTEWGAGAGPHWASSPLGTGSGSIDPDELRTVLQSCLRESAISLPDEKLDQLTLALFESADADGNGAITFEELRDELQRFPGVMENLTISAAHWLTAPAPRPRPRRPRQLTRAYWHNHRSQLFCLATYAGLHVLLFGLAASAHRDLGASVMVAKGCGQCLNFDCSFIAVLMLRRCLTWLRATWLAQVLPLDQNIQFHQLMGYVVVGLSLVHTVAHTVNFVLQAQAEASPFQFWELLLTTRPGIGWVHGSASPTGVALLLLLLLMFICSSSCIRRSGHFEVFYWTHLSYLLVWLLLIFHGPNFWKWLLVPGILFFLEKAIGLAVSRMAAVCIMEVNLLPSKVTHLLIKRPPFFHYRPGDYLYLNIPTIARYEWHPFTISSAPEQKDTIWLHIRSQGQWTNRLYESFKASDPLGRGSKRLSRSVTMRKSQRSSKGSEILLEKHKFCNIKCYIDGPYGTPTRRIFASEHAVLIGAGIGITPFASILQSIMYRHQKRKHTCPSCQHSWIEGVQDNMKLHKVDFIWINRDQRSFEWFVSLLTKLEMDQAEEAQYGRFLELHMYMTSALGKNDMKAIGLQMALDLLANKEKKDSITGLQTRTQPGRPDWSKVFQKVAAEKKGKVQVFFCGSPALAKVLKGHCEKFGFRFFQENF

Structure (SMILES)	z-score [1]	composite z-score [2]	z-score [3]	z-score [4]	z-score [5]	z-score [6]	z-score [7]	z-score [8]	z-score [9]	z-score [10]
CCOc1ccc(N2C(=O)/C(=C/C=C/c3ccccc3OC)S(=O)(=O)C2c2cccc([N+](=O)[O-])c2)cc1 (stereo not given)	3.21 (inactive)	-0.0193	1.03 (inactive)	0.282 (inactive)	-1.1 (inactive)	-1.04 (inactive)	2.38	0.5 (inactive)	0.389 (inactive)	1.49
CCc1cc2c(nc1CC)CCN(CCC(C)=NO[C@@H](C)c1cc(-c3c(C)cc(C)cc3C)no1)C2	0.187 (inactive)	-0.192	4.75 (inactive)	0.445 (inactive)	1.41 (inactive)	0.514 (inactive)	0.549	-2.21 (inactive)	-0.321 (inactive)	-2.75
O=C(CS)NCCCCCNC(=O)[C@H]1C[C@H]2C(=O)N3CCC[C@H]3C(=O)N2[C@H]1c1cccc(OCCO)c1	-0.0612 (inactive)	0.315	3.12 (inactive)	0.55 (inactive)	-2.35 (inactive)	0.35 (inactive)	0.345	1.45 (inactive)	0.557 (inactive)	0.557
COCCOC(=O)N1C(=O)[C@@]2(c3ccccc31)[C@H](C(N)=O)[C@H]1C(=O)O[C@H](c3ccccc3)[C@H](c3ccccc3)N1[C@@H]2c1ccccc1OCCO	0.582 (inactive)	0.144	3.59 (inactive)	1.14 (inactive)	-0.0776 (inactive)	1.2 (inactive)	0.404	1.56 (inactive)	1.43 (inactive)	0.483
CN1C(=O)C2C(C1=O)C1C=C(CCCO)C2C(c2ccc(CN3CCCC3)cc2)N1C (stereo not given)	-0.204 (inactive)	0.0811	1.51 (inactive)	0.621 (inactive)	0.914 (inactive)	0.378 (inactive)	0.318	-2.14 (inactive)	-1.25 (inactive)	-0.91
O=C1C[C@@H](O)[C@@H](O)[C@@H]2[C@@H]3C(=O)N(c4cccc(Oc5ccccc5)c4)C(=O)[C@@H]3CC[C@@H]12	-0.268 (inactive)	-0.0652	0.956 (inactive)	-0.329 (inactive)	0.406 (inactive)	0.0818 (inactive)	-0.363	-0.837 (inactive)	-0.154 (inactive)	0.558
COc1ccc(O[C@H]2C=C[C@@H](c3ccccc3)O[C@@H]2COC(=O)CCC(C)=NOC[C@@H](C)[C@H](OCc2ccccc2)C(C)C)cc1	-0.72 (inactive)	-0.278	0.857 (inactive)	0.55 (inactive)	0.607 (inactive)	0.294 (inactive)	-0.656	0.796 (inactive)	0.478 (inactive)	0.329
CO[C@@H]1COC(=O)CC=C[C@@H](C)[C@H](OC)COC(=O)[C@H](COCc2ccccc2)NC(=O)CC=C[C@H]1C	-0.991 (inactive)	-0.147	-0.129 (inactive)	0.151 (inactive)	0.181 (inactive)	0.354 (inactive)	0.354	-1.79 (inactive)	0.0385 (inactive)	0.0539
O=C(NN=C1C[C@@H](O)[C@@H](O)[C@@H]2[C@@H]3C(=O)N(c4cccc(Oc5ccccc5)c4)C(=O)[C@@H]3CC[C@@H]12)OCc1ccccc1	-0.385 (inactive)	0.101	2.57 (inactive)	0.237 (inactive)	1.09 (inactive)	0.0572 (inactive)	-0.818	1.05 (inactive)	-2.06 (inactive)	0.134
O=C1O[C@@H](c2ccccc2)[C@@H](c2ccccc2)N2[C@@H](c3ccccc3OCCO)[C@]3(C(=O)Nc4ccc(C#CCCO)cc43)[C@@H](C(=O)O)[C@H]12	0.0825 (inactive)	1.66	1.32 (inactive)	-2.1 (inactive)	0.152 (inactive)	-2.06 (inactive)	1.47	0.559 (inactive)	-0.438 (inactive)	-0.847
CCN1C(=O)[C@H]2[C@H]3[C@H](O)[C@H](O)CC(=NO[C@@H]4O[C@H](CO)[C@@H](O)[C@H](O)[C@H]4O)[C@@H]3CC[C@H]2C1=O	0.0871 (inactive)	-0.183	0.568 (inactive)	0.283 (inactive)	-0.846 (inactive)	-0.0143 (inactive)	0.345	0.0968 (inactive)	0.303 (inactive)	-0.0261
COC(=O)CC=C[C@@H](C)[C@@H](C=NO[C@H](C)c1cn([C@@H]2COC[C@H]2O)nn1)OC	0.319 (inactive)	-0.0003	0.813 (inactive)	0.499 (inactive)	0.5 (inactive)	0.415 (inactive)	0.502	-0.0191 (inactive)	0.488 (inactive)	-0.0693
COC(=O)[C@H](C)NC(=O)CCC1CC(OC(=O)NCc2cccc3ccccc23)CC2(CCCC(COC(=O)NCC3CCCCC3)O2)O1 (stereo not given in full)	-0.484 (inactive)	-0.325	0.994 (inactive)	-0.35 (inactive)	-0.555 (inactive)	0.125 (inactive)	-0.444	0.17 (inactive)	0.236 (inactive)	0.469
COC(=O)[C@@]1(Cc2ccc(F)cc2)[C@H]2c3cc(C(=O)N(C)C)n(Cc4ccc(OC)c(OC)c4)c3C[C@H]2CN1C(=O)c1ccccc1	-1.19 (inactive)	0.109	0.933 (inactive)	-0.512 (inactive)	0.746 (inactive)	-1.37 (inactive)	2.19	-3.29 (inactive)	-1.97 (inactive)	-4.09
CC(C)CON=C1[C@H]2CCn3c(=O)n(-c4ccccc4)c(=O)n3[C@H]2[C@H](O)[C@@H]2O[C@H]12	0.424 (inactive)	-0.105	0.175 (inactive)	-0.2 (inactive)	0.0794 (inactive)	0.0344 (inactive)	0.0305	-5.13 (inactive)	0.018 (inactive)	0.407
COC(=O)CC=C[C@@H](C)[C@@H](C=NO[C@@H](C)c1cc(-c2c(C)cc(C)cc2C)no1)OC	-1.45 (inactive)	0.0004	3.39 (inactive)	-0.032 (inactive)	0.505 (inactive)	-1.37 (inactive)	2.15	-1.04 (inactive)	-0.771 (inactive)	-3.87
COc1ccc([Si](C)(C)[C@@H]2[C@@H](CCO)O[C@]3(C(=O)N(Cc4ccc(NC(C)=O)cc4)c4ccccc43)[C@H]2C)cc1	0.694 (inactive)	0.16	23 (active)	7.13 (inactive)	-0.199 (inactive)	0.0087 (inactive)	0.339	-0.371 (inactive)	-0.0308 (inactive)	0.207
COc1ccc(O[C@H]2C=C[C@@H](c3ccccc3)O[C@@H]2CON=C[C@@H](C)[C@H](OCc2ccccc2)C(C)C)cc1	0.302 (inactive)	-0.246	2.08 (inactive)	0.98 (inactive)	0.422 (inactive)	0.319 (inactive)	0.831	-0.734 (inactive)	0.877 (inactive)	-0.165
COC(=O)[C@@H]1CCCN1C(=O)[C@@H](C)CO	-0.926 (inactive)	-0.147	0.34 (inactive)	-0.603 (inactive)	0.864 (inactive)	-1.69 (inactive)	1.4	-0.366 (inactive)	-0.739 (inactive)	-1.15
O=C1c2ccccc2[C@@]2(Cc3ccccc3N(C3CC3)C2=O)[C@H](c2ccc(CO)cc2)N1Cc1ccccc1C(F)(F)F	-0.262 (inactive)	0.566	0.949 (inactive)	-0.28 (inactive)	-0.31 (inactive)	-1.41 (inactive)	1.01	0.136 (inactive)	-1.4 (inactive)	-0.129
O=C(CS)NCCCCCNC(=O)[C@@H]1C[C@@H]2C(=O)N[C@@H](Cc3ccccc3)C(=O)N2[C@@H]1c1ccc(O)cc1	0.942 (inactive)	0.0839	10.1 (active)	1.07 (inactive)	-0.676 (inactive)	0.325 (inactive)	-0.205	0.727 (inactive)	-0.142 (inactive)	0.0233
CCOC(=O)NN=C1C[C@@H](O)[C@@H](O)[C@@H]2[C@@H]3C(=O)N(C[C@@H]4CCCO4)C(=O)[C@@H]3CC[C@@H]12	1.2 (inactive)	-0.245	0.564 (inactive)	-0.243 (inactive)	0.406 (inactive)	-0.0631 (inactive)	-0.0861	-0.543 (inactive)	0.111 (inactive)	0.354
CS(=O)(=O)CCOC(=O)C1=CC(CCCO)=CC(c2cccs2)N(Cc2cccc(OC(F)(F)F)c2)C=C1C(=O)OCCS(C)(=O)=O (stereo not given)	-0.697 (inactive)	0.217	6.83 (inactive)	1.56 (inactive)	0.813 (inactive)	0.969 (inactive)	-0.0175	-0.895 (inactive)	-1.15 (inactive)	-2.09
CC(C)NC(=O)[C@@H]1c2ccccc2C(=O)N(CC23CC4CC(CC(C4)C2)C3)[C@H]1c1ccc(CO)cc1	1.47 (inactive)	0.433	1.63 (inactive)	-0.315 (inactive)	-0.143 (inactive)	-0.853 (inactive)	1.31	0.357 (inactive)	0.318 (inactive)	-1.82
C[N+](C)(C)CCCCCCNC(=O)[C@@H]1C[C@@H]2C(=O)N3CCC[C@H]3C(=O)N2[C@@H]1c1cccc(OCCO)c1	0.733 (inactive)	0.388	5.3 (inactive)	0.679 (inactive)	1.45 (inactive)	0.277 (inactive)	0.0239	0.15 (inactive)	0.982 (inactive)	1.49
